Screening data: PubChem BioAssay, National Center for Advancing Translational Sciences (NCATS)
G9a block: blocks human histone lysine methyltransferase G9a | Q96KQ7 | G9a H3K9 monomethylation, AlphaScreen, 2 h | Potency, µM (series often up to 102 µM), for inactives: at the top dose activity, negative = inhibition, actives largely listed as inhibitors | 350,000 compounds, 8.8% hits; further: on the % scale 0 is the no-effect control and ±100 the full control effect; nearly all actives have a fitted effect of over 75% in size
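AlphaScreen detection with an anti-monomethyl H3K9 antibody quantified product after a 2 h room-temperature reaction containing 500 nM biotinylated H3K9 peptide, 20 µM SAM and 20 nM enzyme, which had been preincubated 15 min with compound.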
BAZ2B inh: blocks human BAZ2B | AlphaScreen BAZ2B-H3K14Ac peptide displacement | Q9UIF8 | AID 504333 | Potency, µM (top dose mostly 114 µM), inactives show at the top dose activity change, negative = inhibition, actives largely listed as inhibitors | 360,000 compounds, 4.4% hits; further: on the % scale 0 is the no-effect control and ±100 the full control effect; nearly all actives have a fitted effect of over 60% in size
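AlphaScreen displacement: compounds (up to 110uM) incubated 30 min at room temperature with a preformed 50 nM BAZ2B/50 nM biotinylated H3K14Ac peptide complex in PBS pH 7.4 with Tween-20. Donor and acceptor beads at 10 ug/mL final added, 20 min light-protected before reading.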
HP1b binding inh: blocks HP1-beta chromodomain binding to methylated histone tails. P83916. AlphaScreen HP1-beta / biotin-H3K9me3 peptide binding. Potency, µM (doses to about 114 µM), inactives show at the highest dose activity change, negative = inhibition, actives largely listed as inhibitors. 390,000 compounds, 0.56% hits. AID 540317; further: nearly all actives have a fitted effect of over 70% in size
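HP1-beta protein (50 nM final) preincubated 30 min at room temperature with biotinylated H3(1-18)K9me3 peptide (50 nM) in PBS pH 7.4, 0.01% Tween-20, then compound added for 30 min. AlphaScreen streptavidin donor/nickel chelate acceptor beads (10 ug/mL final), 30 min dark, luminescence read.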
GLS inh: inhibitors of human glutaminase (GLS); O94925; GLS enzymatic activity, qHTS titration; Potency, µM (top dose mostly 45.5 µM), inactives show at the top dose activity change, negative = inhibition, usual class: inhibitors; 410,000 compounds, 0.21% hits; further: on the % scale 0 is the no-effect control and ±100 the full control effect
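hKGA in 45 mM KH2PO4 (pH 8.2), 0.02% Tween-20 with compound, then 1mM L-Glutamine (stock as added) plus glutamate oxidase/HRP/Amplex red coupling mix. Fluorescence read initially and after 30 min at RT; signal change reflects glutamate formation.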
JMJD2A Tudor: JMJD2A Tudor domain (human) inhibition. AlphaScreen JMJD2A-Tudor / H3K4me3 peptide binding. O75164. 390,000 compounds, 4.4% hits. Potency, µM (highest dose often 114 µM), for the others: at the top dose activity change, negative = inhibition, actives largely listed as inhibitors; further: on the % scale 0 is the no-effect control and ±100 the full control effect; nearly all actives have a fitted effect of over 50% in size
L3MBTL1 inh: inhibitors of human L3MBTL1; AlphaScreen L3MBTL1–H3K9me1 peptide binding; Potency, µM (series often up to 57.1 µM), without a hit: top-dose activity, negative = inhibition, hits mostly inhibitors; Q9Y468; 230,000 compounds, 0.66% hits; further: on the % scale 0 is the no-effect control and ±100 the full control effect; nearly all actives have a fitted effect of over 60% in size
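L3MBTL1 (50 nM) pre-complexed 30 min with biotinylated H3(1-15)K9me1 peptide (75 nM), then compounds added for 30 min at room temperature; AlphaScreen streptavidin donor/nickel chelate acceptor beads (10 ug/mL final) read after 30 min dark incubation.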
An asterisk follows results filed as active; ? = inconclusive; . = no result given; [ ] = another dose, or the depositor's remark. Only some compounds are listed: those with a hit (about 10% of all), similar ones and a draw of the others. The call rests on the fitted dose curve; in most records, active means well fitted curve in the direction sought with a large enough effect; inconclusive means small, poorly fitted or top-dose-only effect, or another doubt; inactive means no such curve, though single readings can be large; an effect the other way counts as inactive or inconclusive. Potency means the concentration at half of the fitted maximal effect.

SMILES	G9a block	BAZ2B inh	HP1b binding inh	GLS inh	JMJD2A Tudor	L3MBTL1 inh
CC(C)OC(=O)C(CC(=O)O)NCc1ccccc1 (stereo not given)	?	-36.1%	?	20.0%	11.2µM*	-2.3%
O=C(COC(=O)c1ccc([N+](=O)[O-])s1)Nc1ccc(Cl)cn1	-23.9%[59 µM]	-38.8%	9.9%	3.7%	-26.9%	?
Nc1nc(SCC(=O)N2CCN(c3ccccc3)CC2)n[nH]1	39.8µM*	-18.3%	38.9%	29.4%	-1.4%	.
CCOc1ccc(-c2nonc2NC(=O)c2oc3cc(Br)ccc3c2C)cc1	0.7%[59 µM]	-3.4%	46.8%	-11.9%	39.8µM*	.
N#Cc1c(NC(=S)NC(=O)C2CCCC2)sc2c1CCCCC2	35.5µM*	-1.1%	-19.4%	3.6%	-27.7%	6.8%
Cc1cccc(N2C(=O)C(CC(=O)Nc3ccccc3)N(C3CCCCC3)C2=O)c1 (stereo not given)	-4.4%[59 µM]	0.4%	45.3%	0.0%	-17.9%	.
N#CC1=C(N)NC(SCC(=O)Nc2ccc(Br)cc2)=C(C#N)C12CCCCC2	70.8µM*	?	-0.7%	-3.8%	?	.
Oc1c(C=Nc2cccc3cccnc23)sc2ccccc12	?	-33.6%	.	.	.	.
Cc1cc(-c2ccccc2)nc2cc(C(=O)NCc3ccco3)nn12	50.1µM*	50.1µM*	-2.1%	-3.7%	?	.
Cc1cc(C)cc(C(=O)NC(CC(N)=O)c2ccc(N3CCN(c4ccccn4)CC3)c([N+](=O)[O-])c2)c1 (stereo not given)	79.4µM*	-2.2%	48.5%	-6.5%	-11.9%	-2.5%
CCOCCCNC(=S)N1CCN(c2nc(-c3ccccc3)cs2)CC1	?	50.1µM*	-12.0%	3.3%	?	-2.2%
CC(Oc1ccccc1)C(=O)Nc1c(C(=O)Nc2cccc(F)c2)oc2ccccc12 (stereo not given)	12.8%[59 µM]	-3.7%	41.9%	0.6%	-8.3%	.
O=S(=O)(c1ccc(-n2cnnn2)cc1)N1CCN(c2cccc(C(F)(F)F)c2)CC1	3.6%[59 µM]	3.0%	20.0%	-9.9%	-13.5%	.
NC(=O)CC(NC(=O)c1ccccc1)c1ccc(NCc2ccc(F)c(F)c2)c([N+](=O)[O-])c1 (stereo not given)	70.8µM*	?	3.2%	9.5%	?	-1.7%
COC(=O)CN1C(=O)N/C(=C/c2ccc(C)o2)C1=O	25.1µM*	2.3%	-15.8%	11.1%	-28.5%	.
O=C(O)Cn1ccc2ccccc21	23.0%[12.7 µM]	-14.9%	32.5%	-10.0%	-16.4%	.
Cc1oc(-c2ccccc2F)nc1CSCC(=O)NCc1ccccc1	7.9%[59 µM]	-15.9%	50.2%	-3.2%	-0.3%	.
O=C(O)CCC(=O)c1cccc2ccccc12	15.1%[59 µM]	9.4%	31.2%	1.8%	-11.8%	4.3%
CCOC(=O)C(CC(=O)O)NCc1ccco1 (stereo not given)	39.8µM*	-4.7%	4.2%	0.6%	17.8µM*	7.9%
COc1ccc(C2C(C(C)=O)=C(C)N=c3s/c(=C\c4cc(C)n(C)c4C)c(=O)n32)c(OC)c1 (stereo not given)	?	?	1.4%	1.7%	?	-17.8%
CCC1=[N+](CC(=O)c2ccc(C)cc2)CCn2cccc21	?	?	-4.0%	3.9%	-31.7%	-6.5%
O=C1NC(=S)SC1=C1CCCC1	17.8µM*	31.6µM*	1.1%	9.0%	?	.
C/C(NCCc1ccc(O)cc1)=C1/CCOC1=O	.	.	.	20.4%	.	.
O=C(N/N=C/c1sc(N2CCOCC2)nc1-c1ccccc1)c1ccccc1Cl	34.6%[59 µM]	2.5%	-8.4%	-14.1%	-15.8%[11.4 µM]	14.6%
COc1ccc2c(Sc3ccc(Cl)cc3)c(C(=O)N3CCCCC3)[nH]c2c1	?	-30.0%	11.3%	17.6%	?	.
SMILES	G9a block	BAZ2B inh	HP1b binding inh	GLS inh	JMJD2A Tudor	L3MBTL1 inh
CS(=O)(=O)c1cccc(C(=O)N(CCc2ccccc2)Cc2cccs2)c1	79.4µM*	8.2%	25.4%	-3.2%	0.0%	.
Cn1c(=O)c2c(-c3ccccc3)n3c(c2n(C)c1=O)C(c1cccc([N+](=O)[O-])c1)Nc1ccccc1-3 (stereo not given)	-2.1%[59 µM]	-13.2%	13.7%	0.8%	-19.5%	.
CCCCOC(=O)c1ccc(OC(=O)c2sc3ncn(Cc4ccccc4Cl)c(=O)c3c2C)cc1	0.7%[59 µM]	1.8%	10.7%	-0.7%	-1.9%	.
Cc1cc(NC(=O)NCc2ccc3c(c2)CCN3C(=O)c2ccccc2)ccc1Br	18.5%[59 µM]	6.4%	7.5%[57 µM]	3.0%	-14.0%	.
Cc1cc(N=Nc2ccc(C)c(N=Nc3cc(C)c(N)cc3N)c2)c(N)cc1N	39.8µM*	39.8µM*	?	6.0%	50.1µM*	.
O=C(NCC(=O)N1CC=C(c2ccccc2)CC1)c1ccc(OC(F)F)cc1	.	.	27.7%	2.3%	-8.8%	-4.5%
COc1ccc(C2=C(C#N)C(=O)OC2)cc1	31.6µM*	?	46.7%	-4.1%	-20.7%	7.6%
Clc1cccc(OCCn2cncn2)c1Cl	?	56.2µM*	-35.4%	-10.7%	-3.1%[11.4 µM]	2.2%[11.4 µM]
COC(=O)CC1Oc2ccccc2-n2cc(-c3ccc(F)cc3)nc21 (stereo not given)	-46.7%[59 µM]	-32.2%	29.0%	0.0%	-19.4%	.
COc1ccc(CCN2CC(C(=O)NCCc3cnn(C)c3)CCC2=O)cc1 (stereo not given)	23.2%	-5.3%[57.1 µM]	21.9%	-1.3%	20µM*	.
CCOC(=O)c1cc(-c2ccc(OC)cc2)n(CCC(=O)Nc2nc3ccc(OCC)cc3s2)c1C	-30.6%[59 µM]	0.0%	39.3%	0.4%	-13.8%	.
O=C(c1ccc(-c2cccc(C(F)(F)F)c2)o1)N1CCCCCCC1	50.1µM*	-8.8%	-8.7%	0.1%	19.2%	2.0%
CNc1oc(-c2cccs2)nc1C#N	?	-8.9%	26.9%	14.6%	-13.5%	-4.7%
O=C(NNc1ccc([N+](=O)[O-])cc1)C1CC2CCCC(C1)C2=O (stereo not given)	-11.8%[0.0925 µM]	?	8.1%	19.5%	-22.7%	4.1%
